# cytoskel mod = cytoskeleton assembly modification; HUVEC TNFa F-actin phalloidin imaging, high content; inhibition, % at 2 µM; actives 0.18% (n = 91,000);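 active = inhibition above the batch mean plus 3 SD and confirmed as a hit by visual image inspection, cut at about 30% in these data, passing the limit was not always enough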
# E-sel TNF inh = blocks E-selectin expression induced by TNF alpha. HUVEC TNFa-induced E-selectin immunofluorescence, high content. inhibition, % at 2 µM. actives 0.71% (n = 120,000). AID 1246;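 active = inhibition above the batch mean plus 3 SD, and confirmed as a hit on visual image review, cut at about 43% in these data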
# TNFa cytotox = HUVEC cytotoxicity counter-screen, TNF alpha stimulated | actives 0.17% (n = 93,000) | cell count reduction, % at 2 µM | HUVEC TNFalpha-stimulated, Hoechst cell count, imaging;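 active = cell count reduction exceeding the screen mean by over 5 SD, scaled to untreated wells per plate, cut at about 78% in these data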;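 note: cells counted after 24 h of TNF alpha exposure following the 1 h pretreatment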
# PLAP act = human PLAP activation | AID 696 | activation fold at 20 µM | purified PLAP enzyme, luminescent substrate read-out; active compounds read high | actives 1.2% (n = 96,000); in the data active = activation fold above about 2
# Target sequence (P05187 whole entry, looked up): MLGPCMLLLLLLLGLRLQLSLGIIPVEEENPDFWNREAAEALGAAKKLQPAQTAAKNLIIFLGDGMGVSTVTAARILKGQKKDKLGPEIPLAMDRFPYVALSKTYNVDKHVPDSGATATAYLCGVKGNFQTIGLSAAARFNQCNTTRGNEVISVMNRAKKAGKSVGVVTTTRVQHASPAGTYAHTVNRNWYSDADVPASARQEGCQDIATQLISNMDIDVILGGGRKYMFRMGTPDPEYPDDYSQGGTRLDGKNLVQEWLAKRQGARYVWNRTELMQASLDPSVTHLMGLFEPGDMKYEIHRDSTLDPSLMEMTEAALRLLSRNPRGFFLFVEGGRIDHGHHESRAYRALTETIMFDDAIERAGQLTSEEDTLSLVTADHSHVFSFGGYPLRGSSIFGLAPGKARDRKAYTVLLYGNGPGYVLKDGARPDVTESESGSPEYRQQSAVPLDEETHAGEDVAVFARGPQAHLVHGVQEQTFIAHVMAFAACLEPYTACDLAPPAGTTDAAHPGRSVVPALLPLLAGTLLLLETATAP
# VCAM1 TNFa inh = reduces TNF alpha induced VCAM1 expression in HUVEC. actives 0.48% (n = 95,000). HUVEC TNFa-induced VCAM-1 immunofluorescence, high-content imaging. inhibition, % at 2 µM. AID 802;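 active = inhibition above the batch mean plus 3 SD, with images confirmed as a hit by eye, cut at about 37% in these data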
# Numbers stand for hits; n = inactive; u = inconclusive; x = no result shown. Hits are enriched below; roughly 2% of the tested compounds scored in any of these assays.
SMILES,cytoskel mod,E-sel TNF inh,TNFa cytotox,PLAP act,VCAM1 TNFa inh
O=C(OCCNC(=O)c1ccc2ccccc2n1)c1ccc(F)cc1,n,n,n,n,n
CCNC(=S)NNC(=O)c1cc(-c2cccc(OC)c2)nc2ccccc12,x,n,x,x,x
O=C(NCCC1=CCCCC1)c1coc(=O)c(Br)c1,n,85.7,n,n,n
O=C(NNc1nc2ccccc2s1)C1CC1,n,n,n,2.2,n
S=C(NCc1cccs1)NCC1CCCO1 (centres undefined),x,n,x,x,x
O=C(Cc1ccc(Cl)cc1)Nc1ccc(N2CCN(C(=O)c3ccco3)CC2)c(Cl)c1,n,n,n,2.4,n
Nc1nnc(SCC(=O)OCc2ccc(F)cc2)s1,x,n,x,x,x
O=C(CC1(O)C(=O)N(Cc2ccccc2)c2ccccc21)c1ccncc1 (centres undefined),n,n,n,n,n
COc1ccc(C(=O)C(CN2CCOCC2)c2ccccc2)cc1F (centres undefined),n,62,x,n,x
CN(c1ccc(C(=O)NCC2CCCO2)cc1)S(C)(=O)=O (centres undefined),n,65,n,n,n
COc1ccc(S(=O)(=O)Nc2cccc(S(=O)(=O)N3CCCCCC3)c2)cc1,x,71,x,x,x
Cc1cc(C)nc(Nc2n[nH]c(-c3ccccc3Br)n2)n1,n,n,n,n,n
CCCCN(CC)CCCNC(=O)C1c2ccccc2C(=O)N(C)C1c1cn(C)c2ccccc12 (centres undefined),x,n,n,2,n
C/C(=N/NC(=O)CN1CCN(Cc2ccccc2Cl)CC1)c1ccncc1,x,n,x,x,x
CCOc1ccccc1C(=O)Nc1ccc(-c2nnc(-c3ccc(C)cc3)o2)cc1,n,72,n,x,n
Cc1cccc(C)c1OCCSc1n[nH]c(N)n1,n,x,n,2,n
COc1ccc(Br)cc1CN(C)CC(=O)Nc1ccccc1Cl,x,n,x,x,x
Cc1cc([N+](=O)[O-])nn1CCCC(=O)Nc1sc2c(c1C(N)=O)CCC(C)C2 (centres undefined),x,84,x,x,x
O=C(Oc1c(Cl)cc(Cl)c2cccnc12)c1ccco1,n,n,n,2.1,n
Cc1cccc(NC(=O)c2cc3ccccc3o2)c1,n,n,n,x,n
Cc1ccccc1S(=O)(=O)c1c(C)cc(-c2ccccc2)[nH]c1=O,n,n,n,n,n
c1ccc(CN2CCN(c3nc4ccccc4n4cnnc34)CC2)cc1,n,x,n,n,n
C=CCNC(=S)NNC(=O)c1ccc(OC(C)C)cc1,n,n,n,2.4,n
C#CC(=O)N(c1cc(OC)ccc1OC)C(C(=O)NC1CCCC1)c1cccs1 (centres undefined),n,58.3,n,n,n
CCc1ccc2oc(-c3cc(N)ccc3O)nc2c1,n,n,n,n,39.1
SMILES,cytoskel mod,E-sel TNF inh,TNFa cytotox,PLAP act,VCAM1 TNFa inh
CCc1ccc2[nH]c(=O)c(CN(Cc3ccc4c(c3)OCO4)C(=O)c3ccco3)cc2c1,n,n,n,n,n
Cc1n[nH]c(C)c1CCc1nc2c3ccccc3nc(SCC(=O)Nc3ccccc3F)n2n1,n,x,n,2.2,n
COc1ccc(CN(C(=S)Nc2ccccc2)C2CC(=O)N(c3ccc(Cl)cc3)C2=O)cc1 (centres undefined),n,n,n,n,n
Cc1cc(NC(=O)C2C3C=CC(C3)C2C(=O)O)no1 (centres undefined),u,n,100,n,u
N#CC1=C(N)Oc2cc(Nc3ccccc3)ccc2C1c1ccncc1 (centres undefined),n,54,n,n,n
COc1ccc(C(O)C(CN2CCOCC2)c2ccccc2)cc1F (centres undefined),n,n,n,n,n
COC(=O)Cc1cc(=O)[nH]c(Nc2nc3ccccc3o2)n1,x,n,x,2.6,x
CCOc1ccc(N2C(=O)CSC2c2ccncc2)cc1 (centres undefined),n,n,n,x,91
CCN(CC)c1ccc2cc(-c3nc4ccccc4[nH]3)c(=O)oc2c1,48,n,n,n,n
Cc1ccc(NC(=O)COC(=O)c2cccc3c(=O)c(C)c(-c4ccccc4)oc23)cc1,x,n,x,x,x
COc1ccc(NC(=O)c2ccc(CNc3c(NC4CCCCC4)c(=O)c3=O)cc2)cc1OC,n,72,n,n,n
Cc1ccc2oc(Nc3nc(C)cc(C)n3)nc2c1,n,x,n,2.8,n
CS(=O)(=O)N(CC(=O)N1CCCCC1)c1cccc(F)c1,x,n,x,x,x
CCCCOC(=O)c1cc(=O)[nH]c(=O)[nH]1,x,n,x,x,x
Cc1cc(C)nc(SCc2nnc(SCC(=O)Nc3nc(-c4ccccc4)cs3)n2-c2ccccc2)n1,n,n,n,2,n
O=C(NNc1nc2ccccc2s1)c1ccccc1F,n,x,n,2.3,n
COc1ccc2[nH]c(=S)[nH]c2c1,n,x,n,2.6,n
Cc1cc(C)c(S(=O)(=O)N2CCOC2CNC(=O)C(=O)NCc2ccco2)c(C)c1 (centres undefined),x,n,x,x,x
